Counter-ions that a name gives are not always drawn.
Key:
Assay in all cases: growth AUC normalised to DMSO control (median) (fraction of control); higher = less growth inhibition, active = hit call of the paper
Settings in all cases: 20 µM;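 active = normalised median growth AUC below 0.1 of DMSO control; inactive = AUC 0.1 or higher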
P. vulgatus RND KO = test system: P. vulgatus RND KO
How it was run: (§1)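 After two overnight anaerobic passages, strains were inoculated at OD578 0.01 into mGAM in 96-well plates containing approved-drug library compounds at 20 μM and 1% DMSO. Growth was followed by reading OD578 hourly for 24 h within an anaerobic incubator. Area under the curve, taken by the trapezoidal rule up to the start of stationary phase, was normalised to same-plate vehicle wells, and the median of three biological replicates is listed.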

P. vulgatus WT = test system: P. vulgatus WT
How it was run: as §1

[1] = test system: S. enterica typhimurium WT
How it was run: as §1

[2] = test system: S. enterica typhimurium tolC KO
How it was run: as §1

Measured: growth AUC normalised to DMSO control
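Also: active when median AUC fell below 0.1.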

N[C@@H](CSCCCO)C(=O)O [Fudosteine]
inactive: P. vulgatus RND KO 1 | P. vulgatus WT 0.987 | [1] 0.996 | [2] 1

OC[C@H]1O[C@@H](c2ccc(Cl)c(Cc3ccc(O[C@H]4CCOC4)cc3)c2)[C@H](O)[C@@H](O)[C@@H]1O [Empagliflozin]
inactive: P. vulgatus RND KO 1.02 | P. vulgatus WT 1.04 | [1] 1.01 | [2] 0.992

CN(C)CCc1c[nH]c2ccc(C[C@H]3COC(=O)N3)cc12 [Zolmitriptan]
inactive: P. vulgatus RND KO 0.971 | P. vulgatus WT 0.964 | [1] 1 | [2] 1

O=C(Cn1c(=O)sc2ccc(Cl)cc21)N1CCN(CCO)CC1 [Tiaramide Hydrochloride]
inactive: P. vulgatus RND KO 1 | P. vulgatus WT 1.04 | [1] 1.01 | [2] 0.995

C/C(=C1\CCOC(=O)S1)N(C=O)Cc1cnc(C)nc1N [Cycotiamine]
inactive: P. vulgatus RND KO 1.01 | P. vulgatus WT 1.07 | [1] 0.995 | [2] 1

CC1=C(C(=O)O)N2C(=O)[C@@H](NC(=O)[C@H](N)c3ccccc3)[C@H]2SC1 [Cephalexin monohydrate]
inactive: P. vulgatus RND KO 1.04 | P. vulgatus WT 1.04 | [1] 0.999 | [2] 0.968

CC(C)(C)CC(C)(C)c1ccc(O)c(Cc2ccc(Cl)cc2Cl)c1 [Clofoctol]
inactive: P. vulgatus RND KO 0.619 | P. vulgatus WT 0.581 | [1] 0.995 | [2] 1.02

CC(C)(C)c1ccc(C(=O)CCCN2CCC(OC(c3ccccc3)c3ccccc3)CC2)cc1 [Ebastine]
inactive: P. vulgatus RND KO 0.999 | P. vulgatus WT 1.01 | [1] 1.01 | [2] 0.97

CO/N=C1\CN(c2nc3c(cc2F)c(=O)c(C(=O)O)cn3C2CC2)CC1CN (stereo not drawn) [Gemifloxacin mesylate]
active: P. vulgatus RND KO 0.0152 | P. vulgatus WT 0.0136 | [1] 0.0112 | [2] 0.0027

O=S(=O)(c1cccc2cnccc12)N1CCCNCC1 [Fasudil Hydrochloride]
inactive: P. vulgatus RND KO 1 | P. vulgatus WT 1 | [1] 1 | [2] 1.01

COc1cccc(CCc2ccccc2OCC(CN(C)C)OC(=O)CCC(=O)O)c1 (stereo not drawn) [Sarpogrelate hydrochloride]
inactive: P. vulgatus RND KO 1.03 | P. vulgatus WT 1.05 | [1] 1 | [2] 0.988

O=C1[C@@H]2[C@H]3CC[C@H](C3)[C@@H]2C(=O)N1CCCCN1CCN(c2ncccn2)CC1 [Tandospirone]
inactive: P. vulgatus RND KO 1.07 | P. vulgatus WT 1.05 | [1] 1.01 | [2] 0.996

CCCCCCCCCCCCCCCCCCCCCC(=O)Nc1ccn([C@@H]2O[C@H](CO)[C@@H](O)[C@@H]2O)c(=O)n1 [Enocitabine]
inactive: P. vulgatus RND KO 1.01 | P. vulgatus WT 1.04 | [1] 1.01 | [2] 1

CCOc1ccc2nc(S(N)(=O)=O)sc2c1 [Ethoxzolamide]
inactive: P. vulgatus RND KO 0.965 | P. vulgatus WT 1 | [1] 0.997 | [2] 0.998

NC(=O)[C@@H]1CCCN1C(=O)[C@H](Cc1c[nH]cn1)NC(=O)[C@@H]1CCC(=O)N1 [Thyrotropin-Releasing Hormone]
inactive: P. vulgatus RND KO 1.05 | P. vulgatus WT 1.04 | [1] 0.996 | [2] 1.01

COc1c(-c2ccc3cc(NS(C)(=O)=O)ccc3c2)cc(-n2ccc(=O)[nH]c2=O)cc1C(C)(C)C [Dasabuvir]
inactive: P. vulgatus RND KO 0.831 | P. vulgatus WT 0.827 | [1] 1 | [2] 0.94

CCOC(=O)[C@H](CCc1ccccc1)N[C@@H](C)C(=O)N1C(=O)N(C)C[C@H]1C(=O)O [Imidapril hydrochloride]
inactive: P. vulgatus RND KO 1.01 | P. vulgatus WT 1 | [1] 1.02 | [2] 1

CC(C)c1nc(N(C)S(C)(=O)=O)nc(-c2ccc(F)cc2)c1/C=C/[C@@H](O)C[C@@H](O)CC(=O)O [Rosuvastatin]
inactive: P. vulgatus RND KO 1.01 | P. vulgatus WT 1.03 | [1] 1.01 | [2] 1.01

CSc1nc2cc(Cl)c(Oc3cccc(Cl)c3Cl)cc2[nH]1 [Triclabendazole]
active: P. vulgatus RND KO 0.0625 | [2] 0.0431
inactive: P. vulgatus WT 0.129 | [1] 0.991

CN1CC(=O)N2[C@H](c3ccc4c(c3)OCO4)c3[nH]c4ccccc4c3C[C@@H]2C1=O [Tadalafil]
inactive: P. vulgatus RND KO 0.919 | P. vulgatus WT 0.845 | [1] 0.996 | [2] 0.981

CCCc1c2oc(C(=O)O)cc(=O)c2cc2c(=O)cc(C(=O)O)n(CC)c12 [Nedocromil sodium]
inactive: P. vulgatus RND KO 1.02 | P. vulgatus WT 1.03 | [1] 0.992 | [2] 0.995

C[N+](C)(C)C[C@H](O)CC(=O)[O-] [Levocarnitine]
inactive: P. vulgatus RND KO 0.998 | P. vulgatus WT 1.04 | [1] 0.998 | [2] 1

CCN1CC(CCN2CCOCC2)C(c2ccccc2)(c2ccccc2)C1=O (stereo not drawn) [Doxapram hydrochloride]
inactive: P. vulgatus RND KO 1.05 | P. vulgatus WT 1.03 | [1] 1.02 | [2] 0.996

COc1nc(N)nc2c1ncn2[C@@H]1O[C@H](CO)[C@@H](O)[C@@H]1O [Nelarabine]
inactive: P. vulgatus RND KO 0.98 | P. vulgatus WT 0.981 | [1] 0.997 | [2] 0.981

COc1ccc(C(=O)c2ccc(C)cc2)c(O)c1 [Mexenone]
inactive: P. vulgatus RND KO 0.999 | P. vulgatus WT 1 | [1] 1 | [2] 0.931

CC(C)C(=O)OCC(=O)[C@@]12O[C@H](C3CCCCC3)O[C@@H]1C[C@H]1[C@@H]3CCC4=CC(=O)C=C[C@]4(C)[C@H]3[C@@H](O)C[C@@]12C [Ciclesonide]
inactive: P. vulgatus RND KO 1.02 | P. vulgatus WT 1.02 | [1] 1.01 | [2] 1.01

O=C1OC(CN2CCOCC2)CN1/N=C/c1ccc([N+](=O)[O-])o1 (stereo not drawn) [Furaltadone hydrochloride]
active: P. vulgatus RND KO 0.0255 | P. vulgatus WT 0.0192
inactive: [1] 0.878 | [2] 0.856

COc1cc(C(=O)NC2CCCNC2)cc(OC)c1OC (stereo not drawn) [Troxipide]
inactive: P. vulgatus RND KO 1.07 | P. vulgatus WT 1.1 | [1] 0.998 | [2] 0.995

C[C@H](CCc1ccccc1)NC[C@H](O)c1ccc(O)c(C(N)=O)c1 [Dilevalol]
inactive: P. vulgatus RND KO 1.02 | P. vulgatus WT 1.05 | [1] 0.996 | [2] 1.01

COc1ccc2c(c1)c(CC(=O)OC/C=C(\C)CC/C=C(\C)CCC=C(C)C)c(C)n2C(=O)c1ccc(Cl)cc1 [Indometacin farnesil]
inactive: P. vulgatus RND KO 1 | P. vulgatus WT 0.988 | [1] 0.996 | [2] 1.01

COc1cc2c(cc1OC)CC(=O)N(CCCN(C)C[C@H]1Cc3cc(OC)c(OC)cc31)CC2 [Ivabradine hydrochloride]
inactive: P. vulgatus RND KO 1 | P. vulgatus WT 0.997 | [1] 1.01 | [2] 0.965

CO[C@@H]1[C@@H](O[C@@H]2O[C@H](C)[C@@H](O[C@H]3C[C@@](C)(O)[C@@H](O)[C@H](C)O3)[C@H](N(C)C)[C@H]2O)[C@@H](CC=O)C[C@@H](C)[C@@H](O[C@H]2CC[C@H](N(C)C)[C@@H](C)O2)/C=C/C=C/C[C@@H](C)OC(=O)C[C@H]1OC(C)=O [Acetyl spiramycin]
inactive: [1] 0.991 | [2] 0.65
active: P. vulgatus RND KO 0.0119 | P. vulgatus WT 0.00707
